From PubChem BioAssay AID1159580 (chemical genetic matrix, 2015)
“And” between values parts separate entries of the source, which are not always exact repeats. Equal entries are not always repeated. Screen size: about 5,500 compounds; about 2,000 (36%) were called active. Another 18% or so got no clear call; they are omitted. No stated cut-off is given here; in the data, active means normalized growth mostly below about 0.91 (no sharp cut-off); inconclusive means no clear call, values can overlap the other calls; inactive means mostly above about 0.92. The list shows a part of the results.

Experiment: chemical genetic growth profiling, strain panel (AID 1159580);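 further: tested at 20 µM; growth read once vehicle control cultures reached saturation at 30 °C; 1 = growth at the plate median or of vehicle wells; lower values mean less growth of the strain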
Conditions: growth OD

Measured: normalized growth

NCCCS(=O)(=O)O
inactive: S. cerevisiae deletion strains, locus YKL068W, active compounds read low 0.995 | S. cerevisiae deletion strains, locus YKL085W, strain MDH1 (second series), active compounds read low 0.986 | S. cerevisiae deletion strains, locus YKL085W, strain MDH1, active compounds read low 0.986 | S. cerevisiae deletion strains, locus YKL160W, strain elf1, active compounds read low 1 | S. cerevisiae deletion strains, locus YKL190W, strain CNB1, active compounds read low 0.993 | S. cerevisiae deletion strains, locus YKR001C, strain vps1, active compounds read low 0.994 | S. cerevisiae deletion strains, locus YKR026C, strain gcn3, active compounds read low 1 | S. cerevisiae deletion strains, locus YKR091W, strain srl3, active compounds read low 1.01 | S. cerevisiae deletion strains, locus YLL001W, strain dnm1, active compounds read low 1.03 | S. cerevisiae deletion strains, locus YLL026W, active compounds read low 1.01 | S. cerevisiae deletion strains, locus YLL041C, strain sdh2, active compounds read low 1.01 | S. cerevisiae deletion strains, locus YLR027C, strain aat2, active compounds read low 0.996 | S. cerevisiae deletion strains, locus YLR039C, strain RIC1, active compounds read low 0.986 | S. cerevisiae deletion strains, locus YLR058C, strain SHM2, active compounds read low 0.965 | S. cerevisiae deletion strains, locus YLR102C, strain apc9, active compounds read low 0.993 | S. cerevisiae deletion strains, locus YLR113W, strain HOG1, active compounds read low 0.954 | S. cerevisiae deletion strains, locus YLR221C, strain rsa3, active compounds read low 1.01 | S. cerevisiae deletion strains, locus YLR258W, strain gsy2, active compounds read low 1.01 | S. cerevisiae deletion strains, locus YLR262C, strain YPT6 (second series), active compounds read low 1.02 | S. cerevisiae deletion strains, locus YLR262C, strain YPT6, active compounds read low 1.05 | S. cerevisiae deletion strains, locus YLR268W, strain sec22, active compounds read low 1.04 | S. cerevisiae deletion strains, locus YLR320W, strain mms22, active compounds read low 1.01 | S. cerevisiae deletion strains, locus YLR330W, strain CHS5, active compounds read low 0.983 | S. cerevisiae deletion strains, locus YLR342W, strain FKS1 (second series), active compounds read low 0.99 | S. cerevisiae deletion strains, locus YLR342W, strain FKS1, active compounds read low 1.02 | S. cerevisiae deletion strains, locus YLR357W, strain rsc2, active compounds read low 1.04 | S. cerevisiae deletion strains, locus YLR370C, strain arc18, active compounds read low 1.01 | S. cerevisiae deletion strains, locus YLR371W, strain rom2, active compounds read low 0.934 | S. cerevisiae deletion strains, locus YLR384C, strain iki3, active compounds read low 1.01 | S. cerevisiae deletion strains, locus YLR418C, strain cdc73, active compounds read low 1.01 | S. cerevisiae deletion strains, locus YML016C, strain PPZ1, active compounds read low 0.984 | S. cerevisiae deletion strains, locus YML032C, strain rad52, active compounds read low 0.994 | S. cerevisiae deletion strains, locus YML120C, strain ndi1, active compounds read low 1.02 | S. cerevisiae deletion strains, locus YML124C, strain tub3, active compounds read low 0.987 | S. cerevisiae deletion strains, locus YMR058W, strain fet3, active compounds read low 1.04 | S. cerevisiae deletion strains, locus YMR078C, strain ctf18, active compounds read low 0.999 | S. cerevisiae deletion strains, locus YMR125W, strain sto1, active compounds read low 1.02 | S. cerevisiae deletion strains, locus YMR129W, active compounds read low 1.01 | S. cerevisiae deletion strains, locus YMR205C, strain PFK2, active compounds read low 1.02 | S. cerevisiae deletion strains, locus YMR223W, strain ubp8, active compounds read low 0.96 | S. cerevisiae deletion strains, locus YMR231W, strain pep5, active compounds read low 1.02 | S. cerevisiae deletion strains, locus YMR263W, strain SAP30, active compounds read low 0.977 | S. cerevisiae deletion strains, locus YMR307W, strain GAS1, active compounds read low 0.971 | S. cerevisiae deletion strains, locus YNL067W, strain RPL9B, active compounds read low 1.01 | S. cerevisiae deletion strains, locus YNL071W, strain lat1, active compounds read low 1.03 | S. cerevisiae deletion strains, locus YNL128W, strain TEP1, active compounds read low 0.974 | S. cerevisiae deletion strains, locus YNL153C, strain GIM3, active compounds read low 0.991 and 1.01 | S. cerevisiae deletion strains, locus YNL175C, strain NOP13, active compounds read low 1 | S. cerevisiae deletion strains, locus YNL183C, strain NPR1, active compounds read low 0.937 | S. cerevisiae deletion strains, locus YNL197C, strain WHI3, active compounds read low 1.01 | S. cerevisiae deletion strains, locus YNL209W, strain ssb2, active compounds read low 1.01 | S. cerevisiae deletion strains, locus YNL224C, strain SQS1, active compounds read low 1.01 | S. cerevisiae deletion strains, locus YNL233W, strain BNI4, active compounds read low 0.987 | S. cerevisiae deletion strains, locus YNL248C, strain rpa49, active compounds read low 0.959 | S. cerevisiae deletion strains, locus YNL250W, strain rad50, active compounds read low 0.976 | S. cerevisiae deletion strains, locus YNL271C, strain bni1, active compounds read low 0.999 | S. cerevisiae deletion strains, locus YNL298W, strain CLA4, active compounds read low 0.967 | S. cerevisiae deletion strains, locus YNL307C, strain MCK1, active compounds read low 0.998 | S. cerevisiae deletion strains, locus YNL322C, strain KRE1 (second series), active compounds read low 1.01 | S. cerevisiae deletion strains, locus YNL322C, strain KRE1, active compounds read low 0.987 | S. cerevisiae deletion strains, locus YNR049C, strain mso1, active compounds read low 1.01 | S. cerevisiae deletion strains, locus YNR052C, strain pop2, active compounds read low 0.969 | S. cerevisiae deletion strains, locus YOL006C, strain TOP1, active compounds read low 1.02 | S. cerevisiae deletion strains, locus YOL012C, strain htz1 0.962 | S. cerevisiae deletion strains, locus YOL147C, strain pex11, active compounds read low 0.989 | S. cerevisiae deletion strains, locus YOR001W, strain rrp6, active compounds read low 1.01 | S. cerevisiae deletion strains, locus YOR061W, strain CKA2, active compounds read low 0.965 | S. cerevisiae deletion strains, locus YOR069W, strain VPS5, active compounds read low 0.984 | S. cerevisiae deletion strains, locus YOR070C, strain gyp1, active compounds read low 1.01 | S. cerevisiae deletion strains, locus YOR080W, strain dia2, active compounds read low 1.03 | S. cerevisiae deletion strains, locus YOR083W, strain WHI5 (second series), active compounds read low 1.02 | S. cerevisiae deletion strains, locus YOR083W, strain WHI5, active compounds read low 1 | S. cerevisiae deletion strains, locus YOR106W, strain vam3, active compounds read low 1.01 | S. cerevisiae deletion strains, locus YOR136W, strain idh2, active compounds read low 0.981 | S. cerevisiae deletion strains, locus YOR144C, strain elg1, active compounds read low 0.998 | S. cerevisiae deletion strains, locus YOR184W, strain ser1, active compounds read low 0.983 | S. cerevisiae deletion strains, locus YOR231W, strain MKK1, active compounds read low 0.976 | S. cerevisiae deletion strains, locus YOR265W, strain rbl2, active compounds read low 1.02 | S. cerevisiae deletion strains, locus YOR270C, strain vph1, active compounds read low 1.09 | S. cerevisiae deletion strains, locus YOR290C, strain snf2, active compounds read low 1.01 | S. cerevisiae deletion strains, locus YOR316C, strain cot1, active compounds read low 0.981 | S. cerevisiae deletion strains, locus YPL051W, strain arl3, active compounds read low 1.01 | S. cerevisiae deletion strains, locus YPL055C, strain LGE1, active compounds read low 0.993 | S. cerevisiae deletion strains, locus YPL078C, strain atp4, active compounds read low 1.02 | S. cerevisiae deletion strains, locus YPL106C, strain sse1, active compounds read low 1.01 | S. cerevisiae deletion strains, locus YPL240C, strain hsp82, active compounds read low 1.03 | S. cerevisiae deletion strains, locus YPL241C, strain CIN2, active compounds read low 0.997 | S. cerevisiae deletion strains, locus YPL256C, strain CLN2, active compounds read low 0.964 | S. cerevisiae deletion strains, locus YPR119W, strain clb2, active compounds read low 0.987 | S. cerevisiae deletion strains, locus YPR141C, strain kar3, active compounds read low 0.973 | S. cerevisiae deletion strains, locus YPR163C, strain tif3, active compounds read low 0.998 | S. cerevisiae deletion strains, locus YPR167C, strain met16, active compounds read low 1 | S. cerevisiae deletion strains, strain wtn01, active compounds read low 0.958 | S. cerevisiae strains, strain wild type, active compounds read low 0.984
